# HCV inh = qHTS Assay for Inhibitors of Hepatitis C Virus (HCV). Huh7.5.1 HCVcc-Cre infection, luciferase reporter, 44 h. Potency, µM (series often up to 41.8 µM), hits mostly inhibitors. AID 651820, 2012. actives 3.4% (n = 340,000); active = well fitted inhibition curve with a large enough effect; inconclusive = small, poorly fitted or top-dose-only effect, or another doubt; inactive = no such curve, though single readings can be large or run the other way
#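 HCVcc-Cre virus at an moi near 0.5 was added right after compound to cells cultured 4 h from seeding (1,000 cells/well). Luciferase activity was determined 44 h later, 15 min after substrate addition at RT.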
# Lassa entry inh = qHTS for Inhibitors of binding or entry into cells for Lassa Virus | Lassa virus pseudotype entry inhibition, cell reporter | Potency, µM (series often up to 37.9 µM), most hits filed as inhibitors | actives 1.2% (n = 300,000); calls by dose curve; tested in HEK293 cells; also: nearly all actives have a fitted effect of over 50% in size
# Shiga inhibitor = A qHTS for Small Molecule Inhibitors of Shiga Toxin; Vero cells, Shiga toxin protein synthesis inhibition reporter; inhibition, % at 38.7 µM; actives 9.2% (n = 290,000); AID 2315, 2010; in the data active = inhibition mostly above about 28%, no sharp cut-off; inactive = mostly below about 43%
# FMDV antiviral = High Throughput Screening for Foot and Mouth Disease Virus Antivirals; FMDV antiviral cell-based qHTS; Potency, µM (doses to about 57.9 µM), usual class: inhibitors; actives 1.2% (n = 410,000); AID 1159524, 2015; calls by dose curve; tested in HEK293T cells; also: read-out not given here; nearly all actives have a fitted effect of over 45% in size
# Marburg entry inh = qHTS for inhibitors of binding or entry into cells for Marburg Virus; Marburg virus pseudotyped entry inhibition, cell reporter; Potency, µM (titrated, usually from 37.8 µM), usual class: inhibitors; actives 1.8% (n = 300,000); calls by dose curve; tested in HEK293 cells
# CHX counter = Cycloheximide Counterscreen for Small Molecule Inhibitors of Shiga Toxin. AID 2314, 2010. actives 12% (n = 300,000). max response, %. cell reporter, cycloheximide protein synthesis inhibition counterscreen; in the data active = max response mostly above about 13%, no sharp cut-off; inactive = mostly below about 14%; also: read at 38.3 µM for the half of the compounds with a filed dose
# A number is an active result; . = inactive; ? = inconclusive; / = no result shown; + = active, no number. An excerpt weighted towards active compounds, which were near 13% of everything screened.
SMILES,HCV inh,Lassa entry inh,Shiga inhibitor,FMDV antiviral,Marburg entry inh,CHX counter
Cc1ccsc1/C=N/NC(=O)c1ccco1,.,.,46,.,?,24
Cc1ccc(SCc2[nH]nc3c2C2(C(=O)Nc4ccc([N+](=O)[O-])cc42)C(C#N)=C(N)O3)cc1 (stereo not drawn),.,.,.,.,.,.
Fc1ccc(-c2cn3cc(Cc4ccc(Cl)cc4)sc3n2)cc1,/,.,/,.,?,/
Cc1ccc(-c2noc(CCC(=O)NCC3CCN(Cc4cccc(C)c4)CC3)n2)cc1,1.1µM,.,.,?,?,.
CC(NC(=O)c1cc2ccccc2oc1=O)c1ccc(O)cc1 (stereo not drawn),.,.,.,.,.,.
Cc1cc(C)n2nc(-c3ccc(F)cc3)nc2n1,.,?,.,.,.,24
CCOC(=O)c1sc(=NC(=O)c2ccc(S(=O)(=O)N(C)c3ccccc3)cc2)n(C)c1C,.,.,.,.,.,.
Cc1cc(N2CCN(C)CC2)nc2ccccc12,.,.,.,.,.,.
Brc1ccc(CNCc2cccs2)cc1,.,.,.,.,?,.
CCOC(=O)c1ccc(OS(=O)(=O)c2ccccc2)c(OC)c1,?,?,+,.,?,50
COc1ccc(Nc2oc(-c3ccc(F)cc3)nc2C#N)cc1,.,?,73,.,.,35
Fc1cccc(CNc2ncnc3cc(Cl)ccc23)c1F,7.1µM,/,.,?,/,.
CC(=O)Nc1ccc2c(c1)OCCO2,.,.,.,.,.,.
O=C(COc1ccc2ccccc2c1Br)NC(=S)Nc1cccc(CO)c1,.,?,22,.,?,51
COc1ccc(OCC(=O)NNC(=O)C2CCCO2)cc1 (stereo not drawn),.,.,.,.,.,.
COCCC(=O)N1CCc2ccc(NC(=O)c3ccc(C(F)(F)F)cc3)cc2C1,10µM,/,26,?,/,.
CN1C(=O)[C@H]2[C@@H](c3ccccc3)N[C@]3(CCCN(Cc4ccco4)C3=O)[C@H]2C1=O,/,/,/,.,/,/
CC(=O)NC(=S)Nc1ccc(S(=O)(=O)N(C)Cc2ccccc2)cc1,.,.,.,22.4µM,.,.
N#Cc1ccc(C(=O)Nc2cc(S(=O)(=O)Nc3ccc(Cl)cc3)ccc2N2CCCCC2)cc1,?,?,.,.,?,.
COc1ccccc1CN1CC(C(=O)N2CCCCCCC2)CCC1=O (stereo not drawn),.,.,.,.,.,.
O=C(Nc1ccc(S(=O)(=O)N2CCCCC2)cc1)c1ccncc1,.,.,.,.,.,.
COC(=O)C1=C(c2ccc(OC)c(OC)c2)C[C@@H]2CC[C@H]1N2C(=O)NC1CC1,.,/,/,.,/,/
CNC(=O)CC(CC(=O)c1ccccc1)c1ccccc1 (stereo not drawn),.,/,/,.,/,/
Cc1cccc(NC(=O)c2sc3nc(-c4ccccc4)cn3c2C)n1,13µM,?,66,/,?,36
Oc1ccc(/C=N/N2CCCCC2)c(O)c1,.,.,106.5,.,.,48.5
SMILES,HCV inh,Lassa entry inh,Shiga inhibitor,FMDV antiviral,Marburg entry inh,CHX counter
Cc1cc(C2=NNC(=NC3CC3)SC2)c(C)n1Cc1ccco1,?,?,136.9,3.16µM,?,94.7
COc1ccccc1OCc1nnc(SCC(=O)N2CCCCC2)n1-c1ccccc1,.,.,.,.,.,.
N/C(Cc1ccc(Cl)cc1)=N\OC(=O)C1CCCCC1,.,.,68.5,.,.,53.1
CCOC(=O)c1c(N)sc2c1CCC1C(=O)N(C3CCCCC3)C(=O)C21 (stereo not drawn),?,.,.,.,.,32
Cc1ccc(C(=O)N/C(=C\c2cccnc2)C(=O)N2CCCC2)cc1,.,.,.,.,.,.
CCOc1ncccc1C(=O)N1CCN(S(=O)(=O)c2ccc3ccccc3c2)CC1,.,/,.,.,/,.
O=C(CCc1ccccc1)NC(NC(=S)Nc1cccc(Cl)c1)C(Cl)(Cl)Cl (stereo not drawn),.,.,.,/,.,.
C/C(CC(=O)Nc1ccc([N+](=O)[O-])cc1)=N/NC(=O)C1CC12CCC2 (stereo not drawn),.,.,.,.,.,.
CS(=O)(=O)c1ccc2nc(NC(=O)Nc3ccccc3F)sc2c1,.,/,73,.,/,61
COc1ccccc1NC(=O)C/C(N)=N/O,.,.,.,.,.,.
Cc1cc(SCc2ccc(Br)cc2)nc(=O)[nH]1,.,/,.,.,/,40
O=C(c1nc2ccccc2[nH]1)c1ccccc1[N+](=O)[O-],.,.,73,.,?,32
Cc1nnc(NC(=O)c2ccc3ccccc3n2)s1,.,/,110.2,.,/,37.9
Cc1cc(=O)[nH]c(SCC(=O)Nc2ccc(S(=O)(=O)N3CCCCC3)cc2)n1,.,.,.,.,?,.
Cc1ccc(COc2cccc(/C=N/NC(=O)c3nnn(-c4nonc4N)c3C)c2)cc1,.,/,.,.,/,15
O=C(NC(=S)Nc1ccc(Br)cc1)C1CCC1,.,.,102,.,.,47
O=C1C(NS(=O)(=O)c2cccs2)=C(N2CCN(c3ccccc3)CC2)C(=O)c2ccccc21,.,?,44.1,.,.,.
COC(=O)c1ccc(NC(=S)NC2CCCCC2C)cc1 (stereo not drawn),.,?,.,.,.,25
Nc1nc(-c2ccc(F)cc2)cc(C(F)(F)F)n1,?,?,.,.,.,.
S=c1[nH]c(-c2ccccc2)cn1/N=C/c1ccncc1,.,?,.,.,.,.
CN(C)c1ccc(-c2cc(Nc3ccc(F)cc3)ncn2)cc1,/,/,/,.,/,/
CC(C)CCc1noc(CN2CCC(C(=O)N3CCOCC3)CC2)n1,.,/,.,.,/,.
Cc1ccc(S(=O)(=O)CC(=O)Nc2nc3ccc(S(N)(=O)=O)cc3s2)cc1,.,/,.,.,/,.
Cc1ccc(C(=O)NCC(=O)OC(C)C(=O)NC2CCCc3ccccc32)cc1 (stereo not drawn),.,.,/,.,.,/
Cc1nn(-c2ccccn2)c2c1-c1nc(N)ncc1CC2,.,.,49,.,.,36
SMILES,HCV inh,Lassa entry inh,Shiga inhibitor,FMDV antiviral,Marburg entry inh,CHX counter
C=CCOc1ccc(/C(O)=C2\C(=O)C(=O)N(CCN(C)C)C2c2cccs2)cc1 (stereo not drawn),.,.,62,.,.,.
Cc1cc(C)n2nc(-c3cccnc3)nc2n1,.,.,.,.,.,.
CCN(CC)C1=CC(=[N+]2CCCC2)CC(C)(C)C1,?,?,.,?,1.3µM,.
O=C(CCc1nnc(-c2ccccc2)o1)c1ccc(Cl)cc1,.,.,.,.,.,.
Cc1nc2sccn2c1CN1CCOc2ccc(CN3CCN(c4ccc(F)cc4)CC3)cc2C1,/,/,/,8.9µM,/,/
COc1ccc(-n2nc3c(c2NC(=O)C2CC(=O)N(c4ccccc4)C2)CS(=O)(=O)C3)cc1 (stereo not drawn),.,.,.,.,.,.
CCCCCCOc1ccc(N2C(=O)CC(N3CCN(CCN=CC4=C(O)CC(C)(C)CC4=O)CC3)C2=O)cc1 (stereo not drawn),.,/,.,?,/,.
COc1ccc(C(=O)OCC(=O)N(C)C2CCS(=O)(=O)C2)cc1S(=O)(=O)N1CCCc2ccccc21 (stereo not drawn),.,.,.,.,.,20
N=c1c2c(n(Cc3cccc(Cl)c3)c3c1CCC3)CCCC2,25.1µM,?,.,/,?,.

# Screens from PubChem.
